Test results published in publication PMC7862700, “An all-to-all approach to the identification of sequence-specific readers for epigenetic DNA modifications on cytosine”.

Experiments:
Assay in all cases: DAPPL (digital affinity profiling via proximity ligation, sequencing); 10 mM Tris-HCl pH 7.5, 50 mM NaCl, 1 mM DTT, 4% glycerol, room temperature, 30 min; GST-TFs on glutathione beads, 16-mer random dsDNA library, 0.1% formaldehyde crosslink after washing; high values mean tight binding
Conditions in all cases: protein: recombinant; tags: N-terminal GST; dsDNA, one strand shown
ERF = target: T1, ERF (Homo sapiens, UniProt P50548 1-548)
T1 sequence: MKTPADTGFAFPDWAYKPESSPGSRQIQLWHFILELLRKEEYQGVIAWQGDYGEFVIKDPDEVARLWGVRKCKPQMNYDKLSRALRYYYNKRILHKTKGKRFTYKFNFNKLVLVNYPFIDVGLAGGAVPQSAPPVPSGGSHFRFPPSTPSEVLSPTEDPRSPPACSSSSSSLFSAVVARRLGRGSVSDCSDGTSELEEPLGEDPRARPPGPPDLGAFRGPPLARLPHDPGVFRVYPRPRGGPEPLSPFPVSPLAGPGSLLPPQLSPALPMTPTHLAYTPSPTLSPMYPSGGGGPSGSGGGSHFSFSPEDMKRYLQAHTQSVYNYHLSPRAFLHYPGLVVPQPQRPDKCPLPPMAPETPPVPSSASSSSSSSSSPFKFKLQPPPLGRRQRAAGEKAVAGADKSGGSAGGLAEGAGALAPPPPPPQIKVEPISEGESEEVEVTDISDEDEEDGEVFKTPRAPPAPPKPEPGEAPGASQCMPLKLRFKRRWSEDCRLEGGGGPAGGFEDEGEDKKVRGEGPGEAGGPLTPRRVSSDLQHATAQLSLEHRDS
Outline: (§1)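 Sequencing on an Illumina NextSeq500 followed washing, crosslinking with 0.1% formaldehyde, proximity ligation (BsaI/T4 ligase, 1 h, 37 °C) and PCR amplification of pools that had been incubated for 30 min at room temperature with 200 nmole of a random double-stranded 16-mer DNA library in Tris/NaCl/DTT/glycerol buffer. Each pool held DNA-barcoded human transcription factors, expressed in yeast as GST fusions and captured on glutathione beads, plus a tag-only sample. Binding signal is a hexamer's read frequency for a factor divided by its frequency in the tag-only sample.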

ETV3L = target: T2, ETV3L (Homo sapiens, UniProt Q6ZN32 1-361)
T2 sequence: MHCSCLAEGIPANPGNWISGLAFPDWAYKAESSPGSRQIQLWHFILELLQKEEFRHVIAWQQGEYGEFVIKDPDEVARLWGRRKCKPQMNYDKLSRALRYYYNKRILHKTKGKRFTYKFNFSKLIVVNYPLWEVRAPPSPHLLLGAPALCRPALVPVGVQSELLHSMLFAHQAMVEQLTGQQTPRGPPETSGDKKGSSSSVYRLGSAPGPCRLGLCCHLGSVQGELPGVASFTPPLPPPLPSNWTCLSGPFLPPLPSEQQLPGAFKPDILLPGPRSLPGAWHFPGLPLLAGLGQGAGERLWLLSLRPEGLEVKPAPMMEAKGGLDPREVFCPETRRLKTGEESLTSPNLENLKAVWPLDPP
Outline: as §1

ETS2 = target: T3, ETS2 (Homo sapiens, UniProt P15036 1-469)
T3 sequence: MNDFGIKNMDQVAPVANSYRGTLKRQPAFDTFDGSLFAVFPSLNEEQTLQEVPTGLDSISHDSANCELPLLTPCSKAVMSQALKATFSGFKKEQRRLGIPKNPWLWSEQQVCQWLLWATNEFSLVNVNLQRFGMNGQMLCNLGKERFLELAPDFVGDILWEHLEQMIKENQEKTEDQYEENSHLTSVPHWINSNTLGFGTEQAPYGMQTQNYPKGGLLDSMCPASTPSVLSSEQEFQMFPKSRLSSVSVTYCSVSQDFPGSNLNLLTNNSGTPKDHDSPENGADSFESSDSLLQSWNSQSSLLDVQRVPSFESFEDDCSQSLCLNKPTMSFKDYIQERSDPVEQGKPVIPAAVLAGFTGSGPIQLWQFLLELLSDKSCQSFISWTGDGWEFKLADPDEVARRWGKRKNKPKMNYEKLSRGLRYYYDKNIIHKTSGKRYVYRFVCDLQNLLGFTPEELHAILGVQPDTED
Outline: as §1

SPDEF = target: T4, SPDEF (Homo sapiens, UniProt O95238 1-335)
T4 sequence: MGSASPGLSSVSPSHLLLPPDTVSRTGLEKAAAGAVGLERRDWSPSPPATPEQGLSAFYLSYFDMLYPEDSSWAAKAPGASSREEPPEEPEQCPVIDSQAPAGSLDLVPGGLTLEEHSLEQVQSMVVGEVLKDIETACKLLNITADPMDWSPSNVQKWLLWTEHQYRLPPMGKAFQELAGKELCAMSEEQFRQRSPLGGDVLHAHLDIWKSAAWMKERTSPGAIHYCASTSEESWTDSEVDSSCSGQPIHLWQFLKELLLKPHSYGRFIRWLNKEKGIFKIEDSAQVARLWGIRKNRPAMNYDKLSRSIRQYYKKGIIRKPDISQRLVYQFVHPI
Outline: as §1

ETV7 = target: T5, ETV7 (Homo sapiens, UniProt Q9Y603 1-341)
T5 sequence: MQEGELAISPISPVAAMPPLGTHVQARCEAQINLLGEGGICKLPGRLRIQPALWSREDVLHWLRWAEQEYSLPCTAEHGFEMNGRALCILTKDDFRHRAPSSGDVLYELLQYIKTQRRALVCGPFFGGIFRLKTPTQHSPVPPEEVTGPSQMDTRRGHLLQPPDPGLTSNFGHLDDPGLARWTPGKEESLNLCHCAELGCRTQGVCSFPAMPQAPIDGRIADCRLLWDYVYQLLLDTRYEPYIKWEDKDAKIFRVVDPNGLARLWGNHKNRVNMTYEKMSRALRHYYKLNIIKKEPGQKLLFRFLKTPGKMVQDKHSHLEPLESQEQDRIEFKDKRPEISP
Outline: as §1

ELF5 = target: T6, ELF5 (Homo sapiens, UniProt Q9UKW6-2 1-255)
T6 sequence: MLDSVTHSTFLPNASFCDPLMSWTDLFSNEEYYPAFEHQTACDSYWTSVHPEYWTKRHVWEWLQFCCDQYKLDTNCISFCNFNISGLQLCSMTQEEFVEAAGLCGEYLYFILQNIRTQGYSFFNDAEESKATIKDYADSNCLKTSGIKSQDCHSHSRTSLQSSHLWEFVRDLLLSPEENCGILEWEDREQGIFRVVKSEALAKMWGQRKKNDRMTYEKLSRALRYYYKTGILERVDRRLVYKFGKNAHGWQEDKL
Outline: as §1

ETV3 = target: T7, ETV3 (Homo sapiens, UniProt P41162-2 1-143)
T7 sequence: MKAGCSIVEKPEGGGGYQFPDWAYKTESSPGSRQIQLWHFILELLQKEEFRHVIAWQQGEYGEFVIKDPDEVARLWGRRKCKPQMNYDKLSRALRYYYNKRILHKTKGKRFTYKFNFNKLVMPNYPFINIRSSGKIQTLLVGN
Outline: as §1

ETV6 = ETV6 (Homo sapiens, UniProt P41212 1-452)
Sequence of ETV6 (P41212 whole entry): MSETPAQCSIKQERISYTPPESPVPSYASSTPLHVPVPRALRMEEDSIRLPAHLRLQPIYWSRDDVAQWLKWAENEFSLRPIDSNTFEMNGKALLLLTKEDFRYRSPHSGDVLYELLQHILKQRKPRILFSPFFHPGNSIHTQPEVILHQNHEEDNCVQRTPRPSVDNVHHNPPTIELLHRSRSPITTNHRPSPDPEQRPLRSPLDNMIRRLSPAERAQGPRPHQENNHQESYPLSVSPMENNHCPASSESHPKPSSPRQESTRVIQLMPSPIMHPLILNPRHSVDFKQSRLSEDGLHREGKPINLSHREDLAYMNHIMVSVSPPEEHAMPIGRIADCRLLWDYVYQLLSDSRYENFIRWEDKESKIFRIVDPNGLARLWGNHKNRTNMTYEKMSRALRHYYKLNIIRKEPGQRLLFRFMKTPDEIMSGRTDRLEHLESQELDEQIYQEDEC
Outline: as §1

| Sequence | binding signal (ERF) | binding signal (ETV3L) | binding signal (ETS2) | binding signal (SPDEF) | binding signal (ETV7) | binding signal (ELF5) | binding signal (ETV3) | binding signal (ETV6) |
| --- | --- | --- | --- | --- | --- | --- | --- | --- |
| GGCTCC | 1.28 fold enrichment (6-mer frequency, TF over GST control) | 1.27 fold enrichment (6-mer frequency, TF over GST control) | 1.21 fold enrichment (6-mer frequency, TF over GST control) | 1.48 fold enrichment (6-mer frequency, TF over GST control) | 1.25 fold enrichment (6-mer frequency, TF over GST control) | 1.33 fold enrichment (6-mer frequency, TF over GST control) | 1.3 fold enrichment (6-mer frequency, TF over GST control) | 1.25 fold enrichment (6-mer frequency, TF over GST control) |
| CTAATA | 1.27 fold enrichment (6-mer frequency, TF over GST control) | 1.2 fold enrichment (6-mer frequency, TF over GST control) | 1.18 fold enrichment (6-mer frequency, TF over GST control) | 1.25 fold enrichment (6-mer frequency, TF over GST control) | 1.24 fold enrichment (6-mer frequency, TF over GST control) | 1.08 fold enrichment (6-mer frequency, TF over GST control) | 1.06 fold enrichment (6-mer frequency, TF over GST control) | 1.13 fold enrichment (6-mer frequency, TF over GST control) |
| TCTCCA | 1.42 fold enrichment (6-mer frequency, TF over GST control) | 1.58 fold enrichment (6-mer frequency, TF over GST control) | 1.53 fold enrichment (6-mer frequency, TF over GST control) | 1.5 fold enrichment (6-mer frequency, TF over GST control) | 1.31 fold enrichment (6-mer frequency, TF over GST control) | 1.37 fold enrichment (6-mer frequency, TF over GST control) | 1.41 fold enrichment (6-mer frequency, TF over GST control) | 1.4 fold enrichment (6-mer frequency, TF over GST control) |
| AACTCC | 1.36 fold enrichment (6-mer frequency, TF over GST control) | 1.27 fold enrichment (6-mer frequency, TF over GST control) | 1.32 fold enrichment (6-mer frequency, TF over GST control) | 1.33 fold enrichment (6-mer frequency, TF over GST control) | 1.31 fold enrichment (6-mer frequency, TF over GST control) | 1.32 fold enrichment (6-mer frequency, TF over GST control) | 1.34 fold enrichment (6-mer frequency, TF over GST control) | 1.4 fold enrichment (6-mer frequency, TF over GST control) |
| TTTGTA | 1.63 fold enrichment (6-mer frequency, TF over GST control) | 1.69 fold enrichment (6-mer frequency, TF over GST control) | 1.52 fold enrichment (6-mer frequency, TF over GST control) | 1.6 fold enrichment (6-mer frequency, TF over GST control) | 1.53 fold enrichment (6-mer frequency, TF over GST control) | 1.46 fold enrichment (6-mer frequency, TF over GST control) | 1.63 fold enrichment (6-mer frequency, TF over GST control) | 1.54 fold enrichment (6-mer frequency, TF over GST control) |
| CTCTGA | 1.22 fold enrichment (6-mer frequency, TF over GST control) | 1.07 fold enrichment (6-mer frequency, TF over GST control) | 1.25 fold enrichment (6-mer frequency, TF over GST control) | 1.11 fold enrichment (6-mer frequency, TF over GST control) | 1.34 fold enrichment (6-mer frequency, TF over GST control) | 1.11 fold enrichment (6-mer frequency, TF over GST control) | 1.19 fold enrichment (6-mer frequency, TF over GST control) | 1.16 fold enrichment (6-mer frequency, TF over GST control) |
| TTGTTC | 1.63 fold enrichment (6-mer frequency, TF over GST control) | 1.44 fold enrichment (6-mer frequency, TF over GST control) | 1.33 fold enrichment (6-mer frequency, TF over GST control) | 1.48 fold enrichment (6-mer frequency, TF over GST control) | 1.44 fold enrichment (6-mer frequency, TF over GST control) | 1.55 fold enrichment (6-mer frequency, TF over GST control) | 1.52 fold enrichment (6-mer frequency, TF over GST control) | 1.46 fold enrichment (6-mer frequency, TF over GST control) |
| AAAAAG | 1.22 fold enrichment (6-mer frequency, TF over GST control) | 1.26 fold enrichment (6-mer frequency, TF over GST control) | 1.23 fold enrichment (6-mer frequency, TF over GST control) | 1.18 fold enrichment (6-mer frequency, TF over GST control) | 1.32 fold enrichment (6-mer frequency, TF over GST control) | 1.24 fold enrichment (6-mer frequency, TF over GST control) | 1.23 fold enrichment (6-mer frequency, TF over GST control) | 1.21 fold enrichment (6-mer frequency, TF over GST control) |
| CAATCT | 1.21 fold enrichment (6-mer frequency, TF over GST control) | 1.14 fold enrichment (6-mer frequency, TF over GST control) | 1.18 fold enrichment (6-mer frequency, TF over GST control) | 1.03 fold enrichment (6-mer frequency, TF over GST control) | 1.25 fold enrichment (6-mer frequency, TF over GST control) | 1.16 fold enrichment (6-mer frequency, TF over GST control) | 1.19 fold enrichment (6-mer frequency, TF over GST control) | 1.19 fold enrichment (6-mer frequency, TF over GST control) |
| CTTCCG | 6.13 fold enrichment (6-mer frequency, TF over GST control) | 7.08 fold enrichment (6-mer frequency, TF over GST control) | 8.04 fold enrichment (6-mer frequency, TF over GST control) | 7.63 fold enrichment (6-mer frequency, TF over GST control) | 7.48 fold enrichment (6-mer frequency, TF over GST control) | 11.4 fold enrichment (6-mer frequency, TF over GST control) | 8.47 fold enrichment (6-mer frequency, TF over GST control) | 9.62 fold enrichment (6-mer frequency, TF over GST control) |
| TGGGAT | 1.05 fold enrichment (6-mer frequency, TF over GST control) | 1.15 fold enrichment (6-mer frequency, TF over GST control) | 1.17 fold enrichment (6-mer frequency, TF over GST control) | 1.17 fold enrichment (6-mer frequency, TF over GST control) | 1.15 fold enrichment (6-mer frequency, TF over GST control) | 1.2 fold enrichment (6-mer frequency, TF over GST control) | 1.18 fold enrichment (6-mer frequency, TF over GST control) | 1.23 fold enrichment (6-mer frequency, TF over GST control) |
| ATATAG | 1.12 fold enrichment (6-mer frequency, TF over GST control) | 1.11 fold enrichment (6-mer frequency, TF over GST control) | 1.11 fold enrichment (6-mer frequency, TF over GST control) | 1.14 fold enrichment (6-mer frequency, TF over GST control) | 1.24 fold enrichment (6-mer frequency, TF over GST control) | 1.13 fold enrichment (6-mer frequency, TF over GST control) | 1.19 fold enrichment (6-mer frequency, TF over GST control) | 1.17 fold enrichment (6-mer frequency, TF over GST control) |
